GALK inhibitor = inhibitors of human galactokinase; actives 0.007% (n = 270,000); Purified GALK, Kinase-Glo residual ATP luminescence; P51570; Potency, µM (doses to about 57.5 µM), hits mostly inhibitors
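The enzyme phosphorylates galactose (100 uM) using ATP (35 uM); inhibition is detected as higher residual ATP, quantified by bioluminescence after 1 h reaction at room temperature, pH 8.0.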
Nrf2 inh = Nrf2 pathway inhibition | AID 504444 | actives 2.1% (n = 360,000) | Potency, µM (titrated, usually from 46 µM), usual class: inhibitors | A549 ARE-Fluc reporter, luciferase luminescence, 18-24 h; note: nearly all actives have a fitted effect of over 60% in size
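Concentration-response testing used A549 ARE_Fluc cells at 5000 cells/well. Following an 18-24 h compound incubation, viability was read by fluorescence (Ex 405/Em 525) and luciferase output by luminescence.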
rTrxR1 inhibitor = blocks rat thioredoxin reductase 1; actives 1% (n = 390,000); O89049; Potency, µM (highest dose often 114 µM), most hits filed as inhibitors; recombinant rTrxR1, NADPH fluorescence consumption, selenite substrate; AID 588453; note: nearly all actives have a fitted effect of over 65% in size
Target sequence (O89049 whole entry, looked up): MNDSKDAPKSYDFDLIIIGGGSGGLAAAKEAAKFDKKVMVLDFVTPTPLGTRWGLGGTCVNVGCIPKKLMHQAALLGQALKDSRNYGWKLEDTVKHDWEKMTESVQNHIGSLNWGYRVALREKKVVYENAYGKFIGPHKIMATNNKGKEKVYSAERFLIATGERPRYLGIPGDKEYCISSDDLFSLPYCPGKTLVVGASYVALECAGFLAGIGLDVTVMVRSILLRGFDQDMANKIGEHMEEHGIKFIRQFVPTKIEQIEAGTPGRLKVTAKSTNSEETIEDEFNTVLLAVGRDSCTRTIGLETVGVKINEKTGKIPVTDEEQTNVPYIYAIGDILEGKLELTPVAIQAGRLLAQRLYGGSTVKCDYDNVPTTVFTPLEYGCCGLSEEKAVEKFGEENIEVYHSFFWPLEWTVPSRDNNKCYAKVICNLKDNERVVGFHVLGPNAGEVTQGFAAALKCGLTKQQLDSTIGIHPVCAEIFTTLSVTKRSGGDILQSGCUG
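Rat TrxR1 (90 nM in the dispensed reagent) was pre-reduced with 400 uM NADPH for 5 min at room temperature, then incubated with compound for 15 min. After 400 uM selenite was added, NADPH fluorescence (Ex 340/Em 450 nm) was followed for 8 min.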
A549 viability = kills or reduces viability of A549 cells in Nrf2 counter-screen; actives 0.16% (n = 390,000); A549 ARE-Fluc cells, CellTiter-Fluor viability, 18-24 h; Potency, µM (highest dose often 46 µM), usual class: inhibitors
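A549 ARE-Fluc cells in 5% FBS OPTI-MEM, 5000 cells/well, rested 2 h then exposed to compounds in concentration-response for 18-24 h at 37 °C. Viability by CellTiter-Fluor fluorescence (Ex 405/Em 525) after 30 min; luciferase luminescence (BugLite, 15 min, RT) read afterwards.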
TrxR1 substrate = substrates of rat thioredoxin reductase 1. O89049. purified TrxR1 substrate turnover, NADPH consumption readout. Potency, µM (doses to about 114 µM). actives 0.01% (n = 390,000); note: nearly all actives have a fitted effect of over 50% in size
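Rat TrxR1, dispensed at 90 nM, was prereduced with 400 uM NADPH (final) for 5 min at ~22 deg C, then incubated with compound 15 min before 400 uM selenite. A first-read NADPH fluorescence drop versus no-compound background flagged substrates.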
Nrf2 ARE act = Nrf2 pathway activation | AREc32 ARE-luciferase reporter (MCF7-derived line), luminescence, 24 h | Potency, µM (titrated, usually from 46.1 µM), hits mostly activators | actives 0.31% (n = 410,000) | AID 624171; note: nearly all actives have a fitted effect of over 65% in size
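Reporter line AREc32 (ARE-Fluc), seeded overnight in OPTI-MEM with 5% FBS; compound pin-transferred, 24 hr at 37 deg C, 5% CO2; luminescent read-out.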
Large screens that a line does not name were inactive. Rows were chosen to be rich in hits. Some 3% of all compounds tested hit in one or more screens of this group. Calls come from the whole dose curve; as a rule, active = well fitted curve in the direction sought with a large enough effect; inconclusive = small, poorly fitted or top-dose-only effect, or another doubt; inactive = no such curve, though single readings can be large; an effect the other way counts as inactive or inconclusive.

CCOC(=O)c1ccc(NC(=O)CCc2nc(-c3ccccc3Cl)no2)cc1	Nrf2 inh 16µM
CC1CC(C)CN(c2nc(NCc3ccco3)nc(N)c2[N+](=O)[O-])C1 (centres undefined)	Nrf2 inh 23.1µM
O=C1N[C@@H](Cc2c[nH]c3ccccc23)COC(=O)[C@@H](Cc2ccc(F)cc2)CC/C=C/C[C@@H]1CC(=O)N(CCO)Cc1ccccc1	Nrf2 inh inconclusive, A549 viability inconclusive (no result: GALK inhibitor)
C(=N/n1c2ccccc2c2ccccc21)/c1ccco1	Nrf2 ARE act 3.16µM (no result: Nrf2 inh)
COc1ccccc1N1CCN(S(=O)(=O)CCNC(=O)C(c2ccccc2)c2ccccc2)CC1	none (no result: GALK inhibitor, Nrf2 inh)
CC(=O)N1CCOc2ccc(S(=O)(=O)N3CCC(C(=O)Nc4ccc(C)c(C)c4)CC3)cc21	Nrf2 inh 16µM
Cc1sc2ncn(CC(=O)NCCCC(=O)Nc3ccc(C(C)C)cc3)c(=O)c2c1C	Nrf2 inh 29µM, A549 viability inconclusive
O=C(Nc1nc2ccsc2c(=O)s1)c1ccc(F)cc1Cl	Nrf2 inh inconclusive
CCOC(=O)Cc1ccc(NC(=O)N2CCSc3ccccc32)cc1	none (no result: GALK inhibitor)
CCOC(=O)c1c(C)n(S(=O)(=O)c2ccc(C)cc2)c2ccc(NS(=O)(=O)c3ccc(C)cc3)cc12	none (no result: GALK inhibitor)
Cc1onc(-c2c(Cl)cccc2Cl)c1C(=O)N/N=C(\N)COc1ccc(Cl)cc1	Nrf2 inh 8.2µM
CCNC(=S)N1CCN(c2ccc([N+](=O)[O-])cc2)CC1	Nrf2 inh inconclusive, A549 viability inconclusive
Nc1nc(NCc2ccco2)nc(N2CCOCC2)c1[N+](=O)[O-]	Nrf2 inh inconclusive, Nrf2 ARE act inconclusive
O=C1/C(=C/c2ccccn2)COc2ccccc21	rTrxR1 inhibitor 22µM
CN1CCN(C(c2ccccn2)c2cc(Cl)c3cccnc3c2O)CC1 (centres undefined)	rTrxR1 inhibitor inconclusive
CCc1ccc(Sc2cc(C(=O)NCc3ccccc3OC)c3ccccc3n2)cc1	none (no result: GALK inhibitor, Nrf2 inh)
COc1ccccc1OCCNC(=O)C1CC(=O)N(c2cccc(SC)c2)C1 (centres undefined)	none (no result: GALK inhibitor)
COc1cc(/C=N/NC(=O)c2c(-c3c(Cl)cccc3Cl)noc2C)ccc1OCC(N)=O	none
CC(=O)c1sc(NC(=O)CCS(=O)(=O)c2ccc(C)cc2)nc1C	rTrxR1 inhibitor inconclusive, A549 viability inconclusive, Nrf2 ARE act 22.4µM (no result: GALK inhibitor)
Cc1ccc(C2CC(c3cccs3)=NN2C(=O)CSC2=NCCS2)cc1 (centres undefined)	Nrf2 inh 16µM
CC(C)C(=O)Nc1cccc(COc2ccc(CN(Cc3ccccc3)C(=O)OC(C)(C)C)cc2)c1	Nrf2 inh 16µM (no result: GALK inhibitor)
CCOC(=O)c1cc(CC)sc1NC(=O)CN1CCN(C(=O)c2ccco2)CC1	Nrf2 inh 20.6µM, rTrxR1 inhibitor 35.5µM, A549 viability inconclusive
O=C1c2ccccc2C(=O)c2c1cccc2N(CCO)CCO	A549 viability inconclusive (no result: GALK inhibitor)
CN(C)c1ccc(CNC(=O)C2CCN(C(=O)c3ccc(-n4ccc5ccccc54)s3)CC2)cc1	none (no result: GALK inhibitor)
Cc1c(NC(=O)c2cccc3c(Cl)cccc23)cccc1-c1nc2ccccc2o1	none (no result: GALK inhibitor)
CCOc1ccc2[nH]cc(C(=O)NCc3ccccc3)c(=O)c2c1	Nrf2 inh 13µM
COC(=O)C1=C(C(=O)OC)[C@@H]2N(Cc3ccccc3)c3ccccc3[C@@]23C[C@@H](C(=O)OC)N(C(=O)c2cccs2)C3=N1	Nrf2 inh 29µM, A549 viability inconclusive
NC(=O)c1ccc(N2CCN(c3ccc(O)cc3)CC2)c([N+](=O)[O-])c1	Nrf2 inh 18µM
C#CCOCCOCCOCCNc1nc(N2CCN(C(=O)[C@H](CCCCN)n3cc(CN)nn3)CC2)nc(N2CCN(C(=O)[C@H](CCCCN)n3cc([C@@H](N)[C@H](C)CC)nn3)CC2)n1	rTrxR1 inhibitor 45µM (no result: GALK inhibitor)
CSc1cccc(NC(=O)Cn2c(=O)n(Cc3ccccc3)c(=O)c3sc4ccccc4c32)c1	none (no result: GALK inhibitor)
CC1CCN(C(=O)COC(=O)/C=C/c2ccc([N+](=O)[O-])cc2)CC1	none (no result: GALK inhibitor)
COc1ccccc1NC(=O)CCCC(=O)OCC(=O)c1ccc(F)cc1	Nrf2 inh inconclusive
Nc1c(Br)cc(/C=C/c2ccnc3ccccc23)cc1Br	none (no result: GALK inhibitor, Nrf2 inh, A549 viability, Nrf2 ARE act)
COC(=O)C(C)Sc1nnc2cc(C)c3cc(C)cc(C)c3n12 (centres undefined)	none (no result: GALK inhibitor)

Source: PubChem BioAssay
